High-throughput results (PubChem)
CRFBP-R2 block: blocks CRF-induced signaling of the CRF-BP/CRF-R2 complex. HEK293 CRF-R2/CRF-BP, CRF-induced calcium fluorescence. AID 588475. inhibition, % at 11.8 µM. 350,000 tested, 0.59% active;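 active = inhibition of the ligand-induced calcium signal above about 50% at the single tested concentration, limit read from the data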
Cardiac RTF inh: cardiac RTF calcium desensitization. inhibition, % at 7.15 µM. P19429+P45379. IANBD-labeled cardiac RTF, Ca2+ fluorescence. 340,000 tested, 0.12% active. AID 493244;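 active = inhibition above the mean inhibition of all tested compounds plus 3 SD, cut at about 17% in these data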;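 note: assay run at fixed EC70 calcium of 1.6 mM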
Keap1-Nrf2 PPI: inhibitors of human Keap1-Nrf2 protein-protein interaction; Q14145; Keap1 Kelch-Nrf2 peptide fluorescence polarization, 1536-well; inhibition, % at 9.4 µM; 340,000 tested, 0.15% active; in the data active = inhibition above about 12%; inconclusive = no clear call, values can overlap the other calls; inactive = below about 7.3%;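 note: human Keap1 Kelch domain with fluorescein labeled Nrf2 9mer peptide probe; higher means more block of Keap1 binding to Nrf2 peptide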
Target sequence (Q14145 whole entry, looked up, the tested form may be a part): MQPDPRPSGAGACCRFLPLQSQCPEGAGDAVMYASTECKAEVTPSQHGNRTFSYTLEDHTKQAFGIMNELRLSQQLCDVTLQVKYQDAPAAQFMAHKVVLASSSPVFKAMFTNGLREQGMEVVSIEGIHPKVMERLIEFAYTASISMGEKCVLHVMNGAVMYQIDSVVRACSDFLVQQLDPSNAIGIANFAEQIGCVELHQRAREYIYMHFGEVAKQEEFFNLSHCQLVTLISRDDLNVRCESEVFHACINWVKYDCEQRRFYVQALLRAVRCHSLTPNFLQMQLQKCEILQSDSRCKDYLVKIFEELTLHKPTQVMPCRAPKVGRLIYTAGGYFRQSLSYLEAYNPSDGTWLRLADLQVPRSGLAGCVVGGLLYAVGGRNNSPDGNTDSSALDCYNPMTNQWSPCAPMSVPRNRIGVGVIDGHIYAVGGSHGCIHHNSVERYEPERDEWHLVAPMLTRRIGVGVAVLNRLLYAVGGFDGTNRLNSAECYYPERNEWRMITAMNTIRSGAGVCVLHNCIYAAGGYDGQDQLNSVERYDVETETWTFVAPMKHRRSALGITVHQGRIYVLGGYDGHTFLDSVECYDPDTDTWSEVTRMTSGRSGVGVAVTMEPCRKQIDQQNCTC
RTF Ca sens act: cardiac RTF calcium sensitization; AID 493008; activation, % at 7.2 µM; IANBD-labeled TnC RTF fluorescence at EC20 calcium; 0% EC20 calcium, 100% full calcium; P19429+P45379; 340,000 tested, 0.24% active;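 active = activation above the mean over all tested compounds plus 3 SD, cut at about 30% in these data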;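 note: rise in fluorescence read as greater calcium sensitivity of cardiac thin filaments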
CRFBP-R2 agonist: agonists of human CRF-binding protein/CRF-R2 receptor complex; HEK293 CRF-R2/CRF-BP, calcium dye fluorescence (FLIPR); percent of saturating CRF peptide response; activation, % at 13.2 µM; 350,000 tested, 0.46% active;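 active = activation of at least 50%, plus an integration ratio under a set limit after plate pattern correction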
LANA DNA inh: KSHV C-LANA DNA binding inhibition; MBP-C-LANA/FAM-LBS DNA binding, fluorescence polarization; inhibition, % at 9 µM; 340,000 tested, 0.078% active; AID 504423;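 active = highest replicate inhibition at or above 60% at 9 µM, even if other replicates fall short; inactive = all replicates below 60% inhibition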
Each line names hits and unclear results; the compound was inactive in the other large screens. Only some compounds are listed: those with a hit (about 1.3% of all), similar ones and a draw of the others.

O=C1S/C(=C/c2ccc(N3CCOCC3)o2)C(=O)N1Cc1c(F)cccc1Cl	RTF Ca sens act 145, CRFBP-R2 agonist 84
CCN(CC)c1ccc(/C=C(\C#N)C(=O)NCc2ccccc2)cc1	RTF Ca sens act 36.2
Cc1cc(C)nc(NC=C2C(=O)OC(C)(C)OC2=O)n1	none
Cc1ccc(CN2CC(=O)N3[C@H]4c5cc(C)ccc5OC[C@@H]4[C@H](c4ccccc4)[C@]3(C)C2=O)cc1	none
O=C(O)c1ccc2c(c1)C1C=CCC1C(c1ccncc1)N2 (centres undefined)	none
O=c1oc2ccccc2c2c1ccc1ccccc12	none
Cc1cc(C)cc(OCCn2ccnc2)c1	none
CC(C)N1CCc2c(sc(NC(=O)c3ccc(S(=O)(=O)N4CCc5ccccc54)cc3)c2C(N)=O)C1	CRFBP-R2 agonist 107
CCN1CCc2c(sc(NC(=O)c3ccc(S(=O)(=O)N(C)c4ccccc4)cc3)c2C(=O)NC)C1	RTF Ca sens act 52, CRFBP-R2 agonist 162
COc1ccc(C(=O)NNC(=S)NC(=O)c2cccnc2)cc1	none
COc1cc(/C=C2\SC(=S)N(Nc3ccccc3)C2=O)ccc1O	none
O=C(c1ccc2c(c1)OCO2)N1CCC2(CC1)Oc1ccc(Cl)cc1C(=O)C21CC(c2ccccc2)=NO1 (centres undefined)	none
O=C(NNC(=S)NC(=O)c1ccccc1)c1ccc([N+](=O)[O-])cc1	none
COc1cccc(/C=N/NC(=O)c2c(C)nc3ccc(Cl)cn23)c1OC	none
CCCCCNC(=O)C(C#N)c1nc2ccccc2nc1N1CCCC1 (centres undefined)	none
CCOC(=O)N1CCN(C(=O)COC(=O)c2cccc(C)c2[N+](=O)[O-])CC1	none
CCCCCCCCCSc1n[nH]c(N)n1	CRFBP-R2 block 69
CN(C)c1nc(Oc2ccc(OCCOc3ccccc3)nn2)nc(N(C)C)n1	none
CC1CN(C=O)CC(C)N1CCN1C(C)CN(C=O)CC1C (centres undefined)	none
C#CCOCCOCCOCCNc1nc(N2CCN(C(=O)CCCCCCCCCCNC(=O)[C@H]([C@@H](C)CC)n3cc(CCCCN=C(N)N)nn3)CC2)nc(N2CCN(C(=O)CCCCCCCCCCNC(=O)[C@H](CO)n3cc(CCCCCN)nn3)CC2)n1	CRFBP-R2 agonist 76
Cc1ccc(CN2CC(=O)N3[C@H]4c5cc(Cl)ccc5OC[C@@H]4[C@H](c4ccccc4)[C@]3(C)C2=O)cc1	CRFBP-R2 block 72
S=C1NC[C@H](Cc2ccccc2)N1CCCCC1CCCCC1	none
c1coc(CSCc2cn3cccnc3n2)c1	none
CCN(CC)c1nc2ccccc2nc1C(C#N)C(=O)NCCc1ccccc1 (centres undefined)	RTF Ca sens act 65.5
O=C(NCc1ccco1)c1sc(=S)n2c1[nH]c(=O)c1ccccc12	CRFBP-R2 agonist 54.7
Cc1cc(C)c2c(CC(=O)NC(C)C)coc2c1	none
CCN(CC)c1ccc(C=Nc2ccc(N(C)C)cc2)c(O)c1	CRFBP-R2 agonist 51
O=C(Nc1ccc(C(=O)N2CCCC2)cc1)c1ccccc1F	CRFBP-R2 block 66
Cc1ccc(C(=O)NC(=S)NNC(=O)c2ccccc2O)cc1	CRFBP-R2 agonist 90
O=C(Cn1cc([N+](=O)[O-])ccc1=O)NCc1ccc(Cl)cc1Cl	none
Cc1ccc(C(=O)NNC(=S)NC(=O)c2ccc(Cl)cc2Cl)cc1	CRFBP-R2 agonist 156
Clc1ccc(-c2nnc(Sc3nc4ccccc4o3)c3ccccc23)cc1	none
O=C(Nc1ccc(S(=O)(=O)Nc2ncccn2)cc1)c1ccc(Br)o1	none
O=C(NC(=S)NNC(=O)c1ccccc1O)c1ccccc1	none
COc1ccc(CN2CC(=O)N(c3cccc(Cl)c3)C2=S)cc1OC	CRFBP-R2 block 89.6
CCN(CC)C(=O)Cn1cc(SCC(=O)NC2CCCC2)c2ccccc21	none
COc1ccc(Cl)cc1C(=O)NNC(=O)COC(=O)c1cccs1	CRFBP-R2 block 104.1
CNC(=O)/C(C#N)=C/c1cn(CC(=O)OC)c2ccccc12	none
Cc1cc(=O)n2[nH]c(Nc3cccc(Cl)c3)nc2n1	CRFBP-R2 agonist 116
CCc1nc(NCCC(C)C)c(C#N)c2c1CCCC2	CRFBP-R2 block 58.6
CCOc1ccc2nc(/N=C/c3nc(-c4ccc(Br)cc4)oc3O)sc2c1	CRFBP-R2 agonist 147
Cc1cccc(/C=C2/S/C(=N/N=C3\CC4CCC3(C)C4(C)C)NC2=O)c1 (centres undefined)	CRFBP-R2 block 50.1
Cc1occc1C(=O)NNC(=S)NC(=O)COc1ccc(Cl)cc1Cl	CRFBP-R2 agonist 230
COc1cc(/C=N/O)ccc1Oc1ccc([N+](=O)[O-])cc1[N+](=O)[O-]	none
CCn1cnc2cc(NCc3ccc(Br)cc3)ccc21	CRFBP-R2 agonist 52 (no result: Cardiac RTF inh, Keap1-Nrf2 PPI, RTF Ca sens act, LANA DNA inh)
COc1ccc2c(n1)Sc1nc3ccccc3nc1N2	RTF Ca sens act 30.1, CRFBP-R2 agonist 227.7
c1ccc(COCCN2CCN(CCOCc3ccccc3)CC2)cc1	none
Cc1ccc(S(=O)(=O)c2cc3ccccc3oc2=O)cc1	none
O=C(c1ccc(Cl)c(S(=O)(=O)N2CCc3ccccc3C2)c1)N1CCN(c2ccccc2)CC1	none
CC(=O)Nc1cc2c(cc1C(=O)C(C)C)OCCO2	none
NCCCNC(=O)c1cc2ccccc2[nH]1	none
CCCCNc1ccc(C(=O)OCCOCCOCCOCCOCCOCCOCCOCCOCCOC)cc1	none
FC(F)(F)c1ccccc1C1=CC(c2ccccc2)n2ncnc2N1 (centres undefined)	none
CCn1c(CCNC(=O)c2ccc(Cl)cc2Cl)n[nH]c1=S	none
C/C=C/C=C/C(=O)N1CC2(CC(c3cccc(NC(=O)/C=C/C)c3)=NO2)C[C@@H]1C(N)=O (some centres undefined)	none
COc1ccccc1-n1cnnc1SCC(=O)NCc1cccs1	CRFBP-R2 block 82.5
O=C(NCCN1CCN(C(=O)NC2CCCCC2)CC1)NC1CCCCC1	CRFBP-R2 block 67
CC(C)(CNC(=O)CC1C(=O)NCCN1Cc1cccc(F)c1F)N1CCOCC1 (centres undefined)	none
COc1ccc(N/N=C(/N=Nc2nc(C)cc(=O)[nH]2)c2ccccc2)cc1	CRFBP-R2 block 57
C=CCN(CC(=O)NCc1ccccc1)C(=O)c1csnn1	CRFBP-R2 block 87
